Publication PMC7862700, “An all-to-all approach to the identification of sequence-specific readers for epigenetic DNA modifications on cytosine”

What was measured:
Assay in all cases: DAPPL (digital affinity profiling via proximity ligation, sequencing); 10 mM Tris-HCl pH 7.5, 50 mM NaCl, 1 mM DTT, 4% glycerol, room temperature, 30 min; GST-TFs on glutathione beads, 16-mer random dsDNA library, 0.1% formaldehyde crosslink after washing; high values mean tight binding
[1] = target: T1, FEV (Homo sapiens, UniProt Q99581 1-238); settings: protein: recombinant; tags: N-terminal GST; dsDNA, one strand shown
T1 sequence: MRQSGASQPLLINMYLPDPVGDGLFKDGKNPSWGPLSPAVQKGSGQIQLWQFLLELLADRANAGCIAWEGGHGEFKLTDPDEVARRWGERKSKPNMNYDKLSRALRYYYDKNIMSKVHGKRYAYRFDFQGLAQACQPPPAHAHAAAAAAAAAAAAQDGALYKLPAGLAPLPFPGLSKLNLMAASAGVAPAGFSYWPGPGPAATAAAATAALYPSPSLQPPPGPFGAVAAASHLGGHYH
Method in brief: (§1)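 Pools of DNA-barcoded human transcription factors, expressed in yeast as GST fusions on glutathione beads and combined with a tag-only sample, were incubated with 200 nmole of a 16-mer random double-stranded DNA library. Incubation took 30 min at room temperature in Tris/NaCl/DTT/glycerol buffer and was followed by washing, 0.1% formaldehyde crosslinking, proximity ligation (BsaI/T4 ligase, 1 h, 37 °C), PCR amplification and sequencing on an Illumina NextSeq500. Binding signal is the ratio of a hexamer's read frequency for a factor to its frequency for the tag-only sample.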

[2] = target: ETV5 (Homo sapiens, UniProt P41161 1-510); settings: protein: recombinant; tags: N-terminal GST; dsDNA, one strand shown
Sequence of ETV5 (P41161 whole entry): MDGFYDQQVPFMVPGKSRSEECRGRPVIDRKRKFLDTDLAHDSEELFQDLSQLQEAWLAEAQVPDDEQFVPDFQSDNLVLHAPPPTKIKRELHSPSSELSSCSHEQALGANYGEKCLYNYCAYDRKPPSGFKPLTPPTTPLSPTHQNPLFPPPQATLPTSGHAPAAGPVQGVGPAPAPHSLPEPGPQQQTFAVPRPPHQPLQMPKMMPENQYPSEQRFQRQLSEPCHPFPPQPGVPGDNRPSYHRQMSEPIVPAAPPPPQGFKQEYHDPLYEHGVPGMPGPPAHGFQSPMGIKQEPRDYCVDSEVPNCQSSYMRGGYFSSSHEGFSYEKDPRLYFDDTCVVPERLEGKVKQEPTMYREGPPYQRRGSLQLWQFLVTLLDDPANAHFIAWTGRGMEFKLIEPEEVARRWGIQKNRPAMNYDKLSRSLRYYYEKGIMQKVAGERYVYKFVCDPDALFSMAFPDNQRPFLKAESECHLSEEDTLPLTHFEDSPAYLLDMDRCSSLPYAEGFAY
Method in brief: as §1

[3] = target: HSF1 (Homo sapiens, UniProt Q00613 1-529); settings: protein: recombinant; tags: N-terminal GST; chain copies: 3; dsDNA, one strand shown
Sequence of HSF1 (Q00613 whole entry): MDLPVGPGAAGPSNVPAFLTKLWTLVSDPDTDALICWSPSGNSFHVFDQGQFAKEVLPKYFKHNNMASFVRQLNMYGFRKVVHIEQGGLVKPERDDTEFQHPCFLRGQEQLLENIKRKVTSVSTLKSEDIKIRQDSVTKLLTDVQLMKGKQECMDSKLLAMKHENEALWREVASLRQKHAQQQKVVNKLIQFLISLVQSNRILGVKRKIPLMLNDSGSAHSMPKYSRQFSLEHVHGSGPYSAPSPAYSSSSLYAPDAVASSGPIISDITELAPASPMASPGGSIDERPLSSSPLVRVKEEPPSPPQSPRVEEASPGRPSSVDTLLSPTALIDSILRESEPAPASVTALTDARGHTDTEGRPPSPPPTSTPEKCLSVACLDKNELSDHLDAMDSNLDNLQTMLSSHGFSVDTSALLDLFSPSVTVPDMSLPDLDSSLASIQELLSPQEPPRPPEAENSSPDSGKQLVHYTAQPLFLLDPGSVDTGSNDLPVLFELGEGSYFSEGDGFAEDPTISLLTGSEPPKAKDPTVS
Method in brief: as §1

[4] = target: T2, SPIC (Homo sapiens, UniProt Q8N5J4 1-248); settings: protein: recombinant; tags: N-terminal GST; dsDNA, one strand shown
T2 sequence: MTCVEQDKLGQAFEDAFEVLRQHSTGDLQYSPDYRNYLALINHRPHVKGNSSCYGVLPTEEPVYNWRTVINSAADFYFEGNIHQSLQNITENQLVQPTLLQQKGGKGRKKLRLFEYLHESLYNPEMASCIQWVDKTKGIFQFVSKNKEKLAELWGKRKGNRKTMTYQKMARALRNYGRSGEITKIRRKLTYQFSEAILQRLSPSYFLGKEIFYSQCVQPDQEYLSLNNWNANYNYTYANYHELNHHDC
Method in brief: as §1

[5] = target: ELF4 (Homo sapiens, UniProt Q99607 1-663); settings: protein: recombinant; tags: N-terminal GST; dsDNA, one strand shown
Sequence of ELF4 (Q99607 whole entry): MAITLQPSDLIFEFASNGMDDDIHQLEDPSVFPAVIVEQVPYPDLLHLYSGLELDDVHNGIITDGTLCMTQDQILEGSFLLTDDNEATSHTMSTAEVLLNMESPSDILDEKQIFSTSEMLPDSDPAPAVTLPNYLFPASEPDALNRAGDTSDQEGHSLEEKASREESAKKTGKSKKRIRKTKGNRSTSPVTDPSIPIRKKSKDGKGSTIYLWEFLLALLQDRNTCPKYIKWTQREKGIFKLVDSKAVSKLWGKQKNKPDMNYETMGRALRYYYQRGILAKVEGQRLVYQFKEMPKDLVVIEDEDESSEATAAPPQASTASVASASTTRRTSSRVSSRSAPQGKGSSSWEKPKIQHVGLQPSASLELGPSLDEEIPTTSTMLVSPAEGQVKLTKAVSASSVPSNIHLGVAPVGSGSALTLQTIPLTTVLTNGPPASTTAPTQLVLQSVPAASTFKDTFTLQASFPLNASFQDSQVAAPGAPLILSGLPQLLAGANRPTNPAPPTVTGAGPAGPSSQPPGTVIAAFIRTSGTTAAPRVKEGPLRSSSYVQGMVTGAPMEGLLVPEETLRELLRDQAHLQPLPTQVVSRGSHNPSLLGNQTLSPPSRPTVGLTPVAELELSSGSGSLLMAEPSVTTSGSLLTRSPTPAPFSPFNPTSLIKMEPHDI
Method in brief: as §1

[6] = target: T3, ELK4 (Homo sapiens, UniProt P28324-2 1-405); settings: protein: recombinant; tags: N-terminal GST; dsDNA, one strand shown
T3 sequence: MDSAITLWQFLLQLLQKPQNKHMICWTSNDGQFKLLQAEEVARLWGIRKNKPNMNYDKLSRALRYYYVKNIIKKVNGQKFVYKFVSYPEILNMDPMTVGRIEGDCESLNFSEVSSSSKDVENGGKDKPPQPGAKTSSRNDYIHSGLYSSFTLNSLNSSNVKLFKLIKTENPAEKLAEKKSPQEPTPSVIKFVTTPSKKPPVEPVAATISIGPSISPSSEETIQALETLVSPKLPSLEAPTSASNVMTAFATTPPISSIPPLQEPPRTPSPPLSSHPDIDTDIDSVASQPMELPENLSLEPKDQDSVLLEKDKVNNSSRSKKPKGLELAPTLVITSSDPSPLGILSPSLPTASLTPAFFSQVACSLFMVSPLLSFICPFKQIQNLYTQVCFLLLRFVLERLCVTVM
Method in brief: as §1

[7] = target: T4, ETV2 (Homo sapiens, UniProt O00321 1-342); settings: protein: recombinant; tags: N-terminal GST; dsDNA, one strand shown
T4 sequence: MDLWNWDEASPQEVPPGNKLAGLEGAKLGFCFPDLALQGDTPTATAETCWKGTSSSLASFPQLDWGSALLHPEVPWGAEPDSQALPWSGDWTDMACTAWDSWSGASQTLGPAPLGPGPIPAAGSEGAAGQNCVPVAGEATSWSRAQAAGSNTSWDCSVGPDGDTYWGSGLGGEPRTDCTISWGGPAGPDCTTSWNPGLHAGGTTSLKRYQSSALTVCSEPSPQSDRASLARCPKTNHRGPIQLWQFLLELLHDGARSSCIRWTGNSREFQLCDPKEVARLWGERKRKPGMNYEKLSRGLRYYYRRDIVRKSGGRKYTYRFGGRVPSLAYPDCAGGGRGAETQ
Method in brief: as §1

[8] = target: T5, ELF3 (Homo sapiens, UniProt P78545 1-371); settings: protein: recombinant; tags: N-terminal GST; dsDNA, one strand shown
T5 sequence: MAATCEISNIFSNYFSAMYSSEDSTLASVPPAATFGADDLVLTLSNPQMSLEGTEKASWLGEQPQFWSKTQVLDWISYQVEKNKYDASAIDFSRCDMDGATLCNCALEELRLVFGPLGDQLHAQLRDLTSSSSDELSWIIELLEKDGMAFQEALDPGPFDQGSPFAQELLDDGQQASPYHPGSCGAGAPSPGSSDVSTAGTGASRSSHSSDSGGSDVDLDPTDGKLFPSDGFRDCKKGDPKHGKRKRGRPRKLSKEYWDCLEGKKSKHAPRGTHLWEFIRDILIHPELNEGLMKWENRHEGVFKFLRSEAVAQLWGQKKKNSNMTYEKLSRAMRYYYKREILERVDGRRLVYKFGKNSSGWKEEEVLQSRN
Method in brief: as §1

[9] = target: CRX (Homo sapiens, UniProt O43186 1-299); settings: protein: recombinant; tags: N-terminal GST; dsDNA, one strand shown
Sequence of CRX (O43186 whole entry): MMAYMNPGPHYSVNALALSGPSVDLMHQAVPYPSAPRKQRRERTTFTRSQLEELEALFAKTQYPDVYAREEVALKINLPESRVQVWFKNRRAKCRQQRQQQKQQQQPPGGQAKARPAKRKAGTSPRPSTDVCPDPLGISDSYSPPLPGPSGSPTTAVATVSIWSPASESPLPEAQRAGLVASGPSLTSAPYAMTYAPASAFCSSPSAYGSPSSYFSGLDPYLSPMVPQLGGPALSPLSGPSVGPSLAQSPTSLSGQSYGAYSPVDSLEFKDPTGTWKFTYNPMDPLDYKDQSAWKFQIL
Method in brief: as §1

[10] = target: ETV1 (Homo sapiens, UniProt P50549 1-477); settings: protein: recombinant; tags: N-terminal GST; dsDNA, one strand shown
Sequence of ETV1 (P50549 whole entry): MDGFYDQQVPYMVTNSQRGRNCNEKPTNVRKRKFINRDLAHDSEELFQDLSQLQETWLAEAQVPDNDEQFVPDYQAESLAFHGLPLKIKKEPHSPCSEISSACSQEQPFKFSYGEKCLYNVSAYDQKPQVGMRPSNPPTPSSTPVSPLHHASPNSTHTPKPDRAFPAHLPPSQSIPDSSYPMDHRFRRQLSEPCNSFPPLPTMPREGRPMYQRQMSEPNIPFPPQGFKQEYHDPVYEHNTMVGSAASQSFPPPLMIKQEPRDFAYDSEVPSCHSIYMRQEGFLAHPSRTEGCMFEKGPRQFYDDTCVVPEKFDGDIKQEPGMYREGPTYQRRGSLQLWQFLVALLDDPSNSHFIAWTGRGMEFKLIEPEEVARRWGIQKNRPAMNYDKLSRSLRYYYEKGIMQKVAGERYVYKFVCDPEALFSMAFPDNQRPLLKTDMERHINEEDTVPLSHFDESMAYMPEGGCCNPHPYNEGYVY
Method in brief: as §1

In the case of GAAAAT, the binding signal [1] is reported as 1.07 fold enrichment (6-mer frequency, TF over GST control), the binding signal [2] is reported as 1.16 fold enrichment (6-mer frequency, TF over GST control) and the binding signal [3] is reported as 1.49 fold enrichment (6-mer frequency, TF over GST control). For the same sequence, the binding signal [4] was 1.09 fold enrichment (6-mer frequency, TF over GST control), the binding signal [5] was 1.14 fold enrichment (6-mer frequency, TF over GST control) and the binding signal [6] was 1.01 fold enrichment (6-mer frequency, TF over GST control). For the same sequence, the binding signal [7] was 1.17 fold enrichment (6-mer frequency, TF over GST control), the binding signal [8] was 1.09 fold enrichment (6-mer frequency, TF over GST control) and the binding signal [9] was 1.2 fold enrichment (6-mer frequency, TF over GST control). The binding signal [10] was 1.02 fold enrichment (6-mer frequency, TF over GST control).
